Results taken from PubChem BioAssay (EPA / NIEHS).
“And” between values parts separate entries of the source, which are not always exact repeats. Equal values may be shown once. The source made the active and inactive calls. The calls were made as follows: active = hit-call score of the fitted dose curve at least 0.9, where 1 is the maximum; inactive = score below 0.9.

read-out: Collagen I, COL1A1 (gene 1277); assay: BSK_hDFCGF_CollagenI: BioMAP Diversity Plus: hDFCGF Assay for Collagen I Biomarker Activity (AID 2284250); conditions: primary human foreskin fibroblasts
Method: BSK_hDFCGF is a cell-based, multiplexed-readout assay that uses foreskin fibroblast, a human skin primary cell, with measurements taken at 24 hours after chemical dosing in a 96-well plate.BSK_hDFCGF_CollagenI is an assay component measured in the BSK_hDFCGF assay. It measures Collagen I antibody related to regulation of gene protein expression using ELISA technology.Data from the assay component BSK_hDFCGF_CollagenI was analyzed at the endpoint, BSK_hDFCGF_CollagenI, in the positive analysis fitting direction relative to DMSO as the negative control and baseline of activity. Using a type of binding reporter, gain or loss-of-signal activity can be used to understand protein changes. To generalize the intended target to other relatable targets, this assay endpoint is annotated to the 'cell adhesion molecules' intended target family, where the subfamily is 'collagen'.
The levels of cell surface (or secreted, indicated by the prefix "s") biomarker endpoints were measured by ELISA. Overt cytotoxicity to cells in confluent adherent cultures (all systems other than the BT system) was assessed by measuring total protein levels using sulforhodamine B (SRB) staining in parallel cultures at the time of biomarker measurements, indicated as SRB endpoints. For proliferation assays for adherent cell types, individual cell types are cultured at sub-confluence and relative cell numbers quantified by SRB staining at time points optimized for each system (48 h: 3C and CASM3C systems; 72 h: BT and HDF3CGF systems; 96 h: SAg system). SRB was performed by staining cells with 0.1% SRB after fixation with 10% TCA and reading wells at 560 nm.Viability and proliferation of PBMC (T cells) was quantified by Alamar Blue reduction for the SAg and BT systems. For PBMC viability (referred to as PBMC Cytotoxicity within the assay endpoint names), cells were plated (75,000/well in a 96-well plate) and then chemical samples added for 1 h before addition of activators, SEB and TSST-1 (20 ng/mL final concentration each). Cells were incubated for 90 h. Then, Alamar Blue (20 uL/well) (Invitrogen, Cat DAL1100) was added for 6 h, and the plates were read with a fluorescence microplate reader at 546/580 nm (excitation/emission). For PBMC proliferation, cells were plated and activated as above but incubated for only 16 h prior to addition of Alamar Blue. Plates were read after 6 h.

| SMILES | outcome | AC50 |
| --- | --- | --- |
| CC[Si](OC(C)=O)(OC(C)=O)OC(C)=O | inactive | – |
| C=CCOC(=O)CCC1CCCCC1 | inactive | – |
| COc1cc(C=O)ccc1OC(=O)C(C)C | inactive | – |
| CC(=O)[C@H]1CC[C@H]2[C@@H]3CC=C4C[C@@H](O)CC[C@]4(C)[C@H]3CC[C@]12C | – | 5.65 µM (active) and 9.87 µM (active) |
| Nc1cc([N+](=O)[O-])ccc1O | inactive | – |
| C[C@H]1C[C@@H]2[C@H]([C@@H](O)C[C@@]3(C)[C@H]2CC[C@]3(O)C(=O)CO)[C@@]2(C)C=CC(=O)C=C12 | inactive | – |
| Cc1cc(C2(c3cc(C)c(O)cc3C)OS(=O)(=O)c3ccccc32)c(C)cc1O | inactive | – |
| NCCNCCN | inactive | – |
| OC[C@H]1O[C@H](O[C@]2(CCl)O[C@H](CCl)[C@@H](O)[C@@H]2O)[C@H](O)[C@@H](O)[C@H]1Cl | inactive | – |
| CCC(=O)OCc1ccccc1 | inactive | – |
| CC(=O)OCCC(C)CC(C)(C)C (configuration not stated) | inactive | – |
| OC1OC[C@@H](O)[C@H](O)[C@H]1O (some centres not stated) | inactive | – |
